Hit rate of the full screen: of about 350,000 compounds, about 9,900 (2.8%) were called active. Inconclusive results (about 15%) are left out. The call rests on the fitted dose curve; in most records, active means well fitted activation curve with a large enough effect; inconclusive means small, poorly fitted or top-dose-only effect; inactive means no such curve, though single readings can be large or run the other way. The list comes from a sample in which actives are over-represented; it also holds similar structures and randomly drawn compounds. Where a call stands in place of a potency, no number is given.
Assay: A quantitative high throughput screen for small molecules that induce DNA re-replication in MCF 10a normal breast cells. Further: nearly all actives have a fitted effect of over 50% in size.
Settings: MCF 10A DNA re-replication, Hoechst nuclear intensity, 48 h; series mostly up to 46.1 µM
Potency means the concentration at half of the fitted maximal effect.

Structure (SMILES) | Potency | activity, positive = re-replication
C[C@H](CO)N1C[C@H](C)[C@H](CN(C)C(=O)Nc2ccc(C(F)(F)F)cc2)Oc2c(NC(=O)c3ccncc3)cccc2C1=O | inactive | 
CC(=O)OCC(=O)C1(O)CCC2C3CC(C)C4=CC(=O)CCC4(C)C3C(O)CC21C (stereo not given) | inactive | 
CCOC(=O)c1c(-c2ccccc2)oc2cc(Br)c(O)cc12 | 16.4 µM (active) | 
O=C(COC(=O)c1ccccc1)c1ccc2c(c1)OCCO2 | inactive | 
CC/C(=N\NC(=O)c1ccccc1Cl)c1ccc(Br)s1 | inactive | 
Cc1ccccc1-c1cc(C(=O)NCC2CC2)n(CC2CC(c3cccnc3)=NO2)n1 (stereo not given) | inactive | 
COc1ccc(-c2nc(CS(=O)CC(=O)NCc3ccccn3)c(C)o2)cc1 (stereo not given) | inactive | 
O=C(NNC(=O)C1CCCC1)c1ccc(F)cc1 | inactive | 
COc1ccccc1C(=O)NCC(=O)OCC(=O)Nc1nnc(-c2ccccc2)o1 | inactive | 
CN(CC(=O)NCCc1ccc(F)cc1)CC(=O)Nc1ccc(F)c(F)c1F | inactive | 
CCc1ccc(C(=O)C(C)OC(=O)CN2C(=O)NC3(CCCC3)C2=O)cc1 (stereo not given) | inactive | 
Cc1ccccc1NC(=O)Cn1c(=O)n(CC2CCCO2)c(=O)c2ccccc21 (stereo not given) | inactive | 
C/C(CC(=O)NCc1ccc(Cl)cc1)=N\NC(=O)COc1ccc(C)cc1Br | 5.8 µM (active) | 
CN(C)CCNC(=O)c1ccc(Cl)c2cc3ccccc3nc12 | inactive | 
Cc1nc2c(C(=O)NCc3ccc4c(c3)OCO4)c[nH]n2c(=O)c1Cc1ccccc1F | 7.31 µM (active) | 
COc1ccc(CN2CN(C(C)C)CSC2=S)cc1 | 5.17 µM (active) | 
Cc1ccc(C(=O)Nc2ccc3c(c2)OCCO3)cc1S(=O)(=O)N1CCOCC1 | inactive | 
CCOc1ccc(-n2c(SCC(=O)OC)nc3sc4c(c3c2=O)CCN(C)C4)cc1 | inactive | 
COCCNC(=O)c1ccc2nc(Cc3ccc(OC)c(OC)c3)oc2c1 | 3.26 µM (active) | 
COc1ccc(S(=O)(=O)N2CCCCCC2)cc1NC(=O)Cc1ccc(OC)c(OC)c1 | inactive | 
Cc1nn(Cc2ccc(Cl)cc2)c(Cl)c1/C=N/NC(=O)CNc1ccccc1F | 16.4 µM (active) | 
Cc1ccc2nc3c(cc(C(=O)NCCc4ccccc4)c(=N)n3CC3CCCO3)c(=O)n2c1 (stereo not given) | 6.51 µM (active) | 
Cc1cccc2cc3c(N)c(C(=O)N4CCCc5ccccc54)sc3nc12 | 1.3 µM (active) | 
O=C1c2ccccc2C(=O)N1CCC#Cc1ccc2cc(C3(O)CCCCC3)oc(=O)c2c1 | inactive | 
O=C(c1ccc(S(=O)(=O)NCc2ccco2)cc1)N1CCN(c2ccccc2)CC1 | inactive | 

Structure (SMILES) | Potency | activity, positive = re-replication
Cc1cc(CO)nn1-c1ccc([N+](=O)[O-])cc1 | inactive | 
CN(C(=O)c1cccc(NC(=O)Cc2cccc(NC(=O)C3CCCN(C(=O)C4CC4)C3)c2)c1)C1CCC1 (stereo not given) | inactive | 
O=C(CSc1nc2ccccc2c(=O)n1Cc1ccc(F)cc1)NCC1CCCO1 (stereo not given) | inactive | 
CC(=O)Nc1ccc(NC(=O)CCCNC(=O)c2ccc(Cl)cc2)cc1 | inactive | 
CCCCSc1nc2ccccc2[nH]1 | inactive | 
O=C(NCC1CCCO1)c1cc(-c2ccccc2)nc2ccccc12 (stereo not given) | inactive | 
O=C(Nc1ccc(Br)cn1)c1ccc([N+](=O)[O-])cc1Cl | inactive | 
COc1ccc(CCNC(=O)CCn2c(=O)c3ccccc3n(CC(=O)NCC3CCCO3)c2=O)cc1OC (stereo not given) | inactive | 
CC(CN1CCOCC1)OC(=O)c1ccc(Cl)cc1Cl (stereo not given) | inactive | 
CCOc1cc(C=NNC(=O)CCCC(=O)NN=Cc2ccc(O)c(OCC)c2)ccc1O | inactive | 
CCCOc1ccc(C(=O)C(CCC(CNCC)C(=O)c2ccc(OCCC)cc2)CNCC)cc1 (stereo not given) | 25.9 µM (active) | 
CCOC(=O)C1CCN(C(=O)c2cccc(S(=O)(=O)N(CC)c3ccccc3)c2)CC1 | inactive | 
Oc1[nH]c2ccccc2c1N=Nc1c(F)c(F)c(F)c(F)c1F | inactive | 
COc1ccc(S(=O)(=O)Nc2ccc3cn[nH]c3c2)cc1[N+](=O)[O-] | inactive | 
N=C1C(c2nc3ccccc3s2)=C(O)CN1NC(=O)c1ccc([N+](=O)[O-])cc1 | 3.66 µM (active) | 
COc1ccc(C)cc1S(=O)(=O)N1CCN(S(=O)(=O)c2cc(C(=O)O)ccc2C)CC1 | inactive | 
COc1ccc(OC)c(-c2csc(NC(=O)COC(=O)C3CC3)n2)c1 | inactive | 
CC[C@]12c3[nH]c4ccc(Cl)cc4c3CCN1C(=O)[C@@H](CC(=O)NCCN1CCOCC1)C[C@@H]2C(=O)N1CCN(C(=O)C2CC2)CC1 | inactive | 
CCN(C(=O)COC(=O)c1c(C)nn(-c2ccccc2)c1Cl)c1c(N)n(Cc2ccccc2)c(=O)[nH]c1=O | inactive | 
CCOC(=O)C1=CN(Cc2ccc(Br)cc2)S(=O)(=O)N(C)C1C (stereo not given) | inactive | 
CCCN(CC1CC1)C(=S)NC(=O)c1ccccc1Br | inactive | 
CCOC(=O)C1CCN(CC(=O)Nc2ccc(OC)c(S(=O)(=O)N3CCCCC3)c2)CC1 | inactive | 
Cc1ccc(O)c(CNc2nc3ccccc3[nH]2)c1 | inactive | 
CCN(C(=O)COC(=O)Cc1c(F)cccc1Cl)c1c(N)n(Cc2ccccc2)c(=O)[nH]c1=O | inactive | 
COC(=O)c1sc2ncccc2c1OCc1ccc(Cl)cc1Cl |  | -182% [at 0.0737 µM] (inactive)

Structure (SMILES) | Potency | activity, positive = re-replication
C[C@H](CO)N1C[C@H](C)[C@@H](CN(C)Cc2ccc(-c3ccccc3)cc2)Oc2ccc(NC(=O)Cn3cnnn3)cc2C1=O | inactive | 
Cc1nn(Cc2ccccc2)c2c1C(c1ccccc1)C(C#N)=C(N)O2 (stereo not given) | inactive | 
O=C(NNC(=O)c1ccc(-n2cncn2)c([N+](=O)[O-])c1)c1ccccc1 | inactive | 
CCOc1ccc(S(=O)(=O)NCC2CCCO2)cc1 (stereo not given) | inactive | 
CN(C(=O)CSc1cccc[n+]1[O-])C1CCCCC1 | inactive | 
CCN(CC(=O)Nc1ccc(NC(C)=O)cc1)C(=O)CSC(=S)N1CCCC1 | inactive | 
CCCCN1CC(COc2ccccc2)Oc2cccc(F)c2S1(=O)=O (stereo not given) | inactive | 
S=c1[nH]nc(CSCc2ccc(Cl)cc2Cl)n1-c1ccccc1 | 20.6 µM (active) | 
Cc1c(Cl)cccc1NC(=O)CC1SC(=NCC2CCCO2)NC1=O (stereo not given) | inactive | 
Cc1ccccc1Nc1nc(N)nc(COC(=O)CCC(=O)c2ccc(F)cc2)n1 | inactive | 
COC(C[C@@H]1O[C@@H]1C(=O)[C@H](C)OCc1ccccc1)OC | inactive | 
CC(=O)c1cccc(OCC(=O)OCC(=O)Nc2cc(S(=O)(=O)N3CCCCC3)ccc2C)c1 | inactive | 
Fc1ccccc1-c1cc2cc3c(cc2cn1)OCO3 | inactive | 
COc1ccc(C2=NOC(C(=O)NCc3ccco3)C2)cc1OC (stereo not given) | 4.61 µM (active) | 
Cc1noc(C)c1NC(=O)Nc1ccc2c(c1)C(=O)N([C@H](C)CO)C[C@H](C)[C@@H](CN(C)C(=O)Nc1ccc(C(F)(F)F)cc1)O2 | inactive | 
CNC[C@H]1Oc2c(NC(=O)C3CCCCC3)cccc2C(=O)N([C@H](C)CO)C[C@@H]1C | inactive | 
O=S(=O)(NCC1CN(S(=O)(=O)c2ccc3c(c2)OCCO3)C1)c1c(F)cccc1F | inactive | 
Cc1cc(NC(=O)CSc2ncc(C(F)(F)F)cc2Cl)no1 | inactive | 
Cc1ccc(-c2nn(-c3ccccc3)cc2/C=C/C(=O)Nc2cccc(S(N)(=O)=O)c2)cc1 | 13 µM (active) | 
COC(=O)COc1cccc2c(=O)n(CC(=O)NCCc3ccc(OC)c(OC)c3)ccc12 | inactive | 
CCN1CCN(C(=O)CSc2ccc(C)cc2)CC1 | inactive | 
Nc1ccc2c(c1)C(=Cc1cccnc1)c1ccccc1-2 | inactive | 
CC(=O)Nc1ccc(-c2csc(NC(=O)Nc3ccccc3)n2)cc1 | 20.6 µM (active) | 
Cc1ccc(O)c(NC(=S)NC(=O)COc2ccc(Br)cc2)c1 | 20.6 µM (active) | 
Nc1nnc2c(C(F)(F)F)nc3ccccc3n12 | inactive | 

Structure (SMILES) | Potency | activity, positive = re-replication
O=C(CNC(=O)c1ccco1)NNC(=O)c1ccc(Br)cc1 | inactive | 
COC(=O)c1ccc(C(=O)NC2CC(C)(C)Cc3c2cnn3-c2ccc(F)cc2)nc1 (stereo not given) | 20.6 µM (active) | 
Cc1cccc(NC(=O)c2ccc([N+](=O)[O-])o2)c1 | 2.91 µM (active) | 
CC1(C)CC(=O)C=C(c2ccc(Cl)c(C(F)(F)F)c2)C1 | inactive | 
O=C(CCN1CCc2ccccc2C(O)(c2ccccc2)C1)c1ccc2c(c1)OCCO2 (stereo not given) | 6.51 µM (active) | 
Cc1cc(N2C(=O)C(O)=C(C(=O)c3ccc(C)o3)C2c2ccc(OCc3ccccc3)cc2)no1 (stereo not given) | 20.6 µM (active) | 
O=C(O)c1ccc(NC(=O)C2CCCCC2)cc1 | inactive | 
CN(C)C(=O)N=NC(=O)N(C)C | inactive | 
Cc1ccccc1-n1c(C)cc(/C=C2\NC(=O)NC2=O)c1C | 25.9 µM (active) | 
O=C(NCc1ccc2c(c1)OCO2)c1cc(F)c(F)cc1Cl | inactive | 
COc1ccc(C2NCCCC2c2ccccc2)cc1 (stereo not given) | inactive | 
CSc1ccc(/C=N\NC(=O)COc2ccc(Cl)cc2Br)cc1 | 13 µM (active) | 
O=c1c2ccccc2ccc2ccc(P(=O)(O)O)cc12 | inactive | 
O=C(O)C1C2C=CC(O2)C1C(=O)Nc1ccccn1 (stereo not given) | inactive | 
CC(=O)Nc1ccc(C(=O)NNC(=O)CCCCC(=O)NNC(=O)c2ccc(NC(C)=O)cc2)cc1 | inactive | 
CC(C)(C)Nc1c(-c2cccs2)nc2ccccn12 | inactive | 
COc1ccc(-c2csc(-c3cccs3)n2)cc1OC | inactive | 
Cn1nc(-c2ccccc2)c(CSc2cccc(Cl)c2)c1Cl | 5.17 µM (active) | 
CN(CC(=O)Nc1ccc(Cl)c(C(F)(F)F)c1)C(=O)CCC(=O)c1ccccc1 | inactive | 
CNN/C(N=Cc1ccc([N+](=O)[O-])s1)=N\S(=O)(=O)c1cc(C)c(Cl)cc1SCc1ccccc1 | inactive | 
C=CC[C@@H](CC(=O)NCCO)C(=O)N[C@H](C)COC(=O)[C@@H](CC=C)CC(=O)OC(C)(C)C | inactive | 
Cc1[nH][nH]c(=O)c1N=Nc1ccccc1 | inactive | 
S=C(Nc1cccc(Cl)c1)Nc1ccc2cn[nH]c2c1 | inactive | 
O=C(Nc1ccccc1)c1nnsc1S(=O)(=O)c1ccc(Cl)cc1 | 13 µM (active) | 
O=C(COC(=O)c1ccc(O)cc1O)c1ccc2c(c1)OCCO2 | inactive | 

Source: PubChem BioAssay AID624296 (National Center for Advancing Translational Sciences (NCATS), 2012)
